Source: PubChem BioAssay AID1159580 (chemical genetic matrix, 2015)
“And” between values parts separate entries of the source, which are not always exact repeats. Equal values may be shown once. Hit rate of the full screen: of about 5,500 compounds, about 2,000 (36%) were called active. About 18% were inconclusive and are not listed. Cut-off read from the data, not from the text of the source: active = normalized growth mostly below about 0.91 (no sharp cut-off); inconclusive = no clear call, values can overlap the other calls; inactive = mostly above about 0.92. Some of the results follow.

Assay: chemical genetic growth profiling, strain panel (AID 1159580);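 note: tested at 20 µM; growth read once vehicle control cultures reached saturation at 30 °C; 1 = growth at the plate median or of vehicle wells; lower values mean less growth of the strain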
Details: S. cerevisiae deletion strains, growth OD

Measured: normalized growth

CC1=C(/C=C/C(C)=C/C=C/C(C)=C/C=C/C=C(C)/C=C/C=C(C)/C=C/C2=C(C)CCCC2(C)C)C(C)(C)CCC1
inactive: locus YAL021C, strain ccr4, hits give low values 0.978 | locus YAL026C, strain drs2, hits give low values 0.997 | locus YAL030W, strain snc1, hits give low values 0.995 | locus YBL061C, strain skt5, hits give low values 0.997 | locus YBR021W, strain FUR4, hits give low values 0.99 | locus YBR023C, strain chs3, hits give low values 0.992 | locus YBR171W, strain sec66, hits give low values 0.977 | locus YBR229C, strain ROT2, hits give low values 1.01 | locus YBR231C, strain swc5, hits give low values 1.02 | locus YBR279W, strain paf1, hits give low values 0.987 | locus YCL011C, strain gbp2, hits give low values 0.997 | locus YCL016C, strain dcc1, hits give low values 1.01 | locus YCL029C, strain bik1, hits give low values 1.02 | locus YCL061C, strain MRC1, hits give low values 0.995 | locus YCL069W, strain vba3, hits give low values 0.997 | locus YCR088W, strain abp1, hits give low values 0.995 | locus YDL005C, strain med2, hits give low values 0.998 | locus YDL035C, strain GPR1, hits give low values 1 | locus YDL040C, strain nat1, hits give low values 0.995 | locus YDL074C, strain BRE1, hits give low values 1 | locus YDL101C, strain DUN1, hits give low values 1.01 | locus YDL134C, strain PPH21, hits give low values 1.01 | locus YDL185W, strain tfp1, hits give low values 1.02 | locus YDL192W, strain arf1, hits give low values 1.02 | locus YDR001C, strain nth1, hits give low values 0.987 | locus YDR069C, strain doa4, hits give low values 0.994 | locus YDR101C, strain arx1, hits give low values 0.982 | locus YDR137W, strain rgp1, hits give low values 0.964 | locus YDR150W, strain NUM1, hits give low values 1.01 | locus YDR159W, strain sac3, hits give low values 1.01 | locus YDR162C, strain NBP2, hits give low values 1.02 | locus YDR195W, strain ref2 0.999 | locus YDR297W, strain sur2, hits give low values 1.02 | locus YDR318W, strain mcm21, hits give low values 1.01 | locus YDR334W, strain swr1, hits give low values 0.99 | locus YDR335W, strain msn5, hits give low values 0.997 | locus YDR388W, hits give low values 1.01 | locus YDR392W, strain spt3, hits give low values 0.982 | locus YDR502C, strain sam2, hits give low values 0.993 | locus YEL003W, strain gim4, hits give low values 1.02 | locus YEL037C, strain rad23, hits give low values 0.999 | locus YEL061C, strain CIN8 (second series), hits give low values 0.997 | locus YEL061C, strain CIN8, hits give low values 1.01 | locus YER015W, strain faa2, hits give low values 0.973 | locus YER016W, strain bim1, hits give low values 1 | locus YER110C, hits give low values 1 | locus YER111C, strain swi4, hits give low values 0.983 | locus YER155C, strain BEM2 (second series), hits give low values 1.04 | locus YER155C, strain BEM2, hits give low values 1.01 | locus YER167W, strain BCK2, hits give low values 1.01 | locus YFR010W, strain ubp6, hits give low values 1 | locus YGL078C, strain dbp3, hits give low values 0.996 | locus YGL086W, strain mad1, hits give low values 1.01 | locus YGL167C, strain pmr1, hits give low values 0.992 | locus YGL173C, strain kem1, hits give low values 1 | locus YGL227W, strain vid30, hits give low values 0.99 | locus YGL240W, strain doc1, hits give low values 1.02 | locus YGL248W, strain PDE1, hits give low values 1.01 | locus YGL253W, strain hxk2, hits give low values 0.949 | locus YGR135W, strain pre9, hits give low values 1.03 | locus YGR229C, strain SMI1, hits give low values 1 | locus YGR252W, strain gcn5, hits give low values 0.998 | locus YHR013C, strain ard1, hits give low values 0.967 | locus YHR027C, strain rpn1, hits give low values 1.01 | locus YHR030C, strain SLT2, hits give low values 1.02 and 1.01 | locus YHR079C, strain IRE1 (second series), hits give low values 1 | locus YHR079C, strain IRE1, hits give low values 1.04 | locus YHR094C, strain hxt1, hits give low values 0.999 | locus YHR129C, strain ARP1, hits give low values 1.01 | locus YHR142W, strain chs7, hits give low values 0.967 | locus YHR200W, strain rpn10, hits give low values 1.01 | locus YIL066C, strain RNR3, hits give low values 1.01 | locus YIL073C, strain SPO22, hits give low values 1.07 | locus YIL125W, strain kgd1, hits give low values 0.998 | locus YIR030C, strain dcg1, hits give low values 1 | locus YJL092W, strain hpr5, hits give low values 0.992 | locus YJL095W, strain BCK1 (second series), hits give low values 0.989 | locus YJL095W, strain BCK1, hits give low values 1.03 and 1.02 | locus YJL115W, strain asf1, hits give low values 0.996 | locus YJL129C, strain trk1, hits give low values 0.969 | locus YJL134W, strain LCB3, hits give low values 1.01 | locus YJL154C, strain vps35, hits give low values 0.999 | locus YJL164C, strain tpk1, hits give low values 1.01 | locus YJL166W, strain qcr8, hits give low values 0.955 | locus YJL168C, strain set2, hits give low values 1 | locus YJL187C, strain SWE1 (second series), hits give low values 1.01 | locus YJL187C, strain SWE1, hits give low values 0.995 | locus YJR043C, strain POL32, hits give low values 1.01 | locus YJR066W, strain TOR1, hits give low values 0.974 | locus YKL009W, strain mrt4, hits give low values 0.941 | locus YKL068W, hits give low values 1.01 | locus YKL085W, strain MDH1 (second series), hits give low values 0.983 | locus YKL085W, strain MDH1, hits give low values 0.983 | locus YKL160W, strain elf1, hits give low values 0.927 | locus YKR001C, strain vps1, hits give low values 0.986 | locus YKR026C, strain gcn3, hits give low values 0.987 | locus YKR091W, strain srl3, hits give low values 0.991 | locus YLL001W, strain dnm1, hits give low values 0.926 | locus YLL026W, hits give low values 0.999 | locus YLL041C, strain sdh2, hits give low values 1.03 | locus YLR027C, strain aat2, hits give low values 0.998 | locus YLR039C, strain RIC1, hits give low values 0.996 | locus YLR058C, strain SHM2, hits give low values 1.01 | locus YLR102C, strain apc9, hits give low values 0.997 | locus YLR113W, strain HOG1, hits give low values 1.02 | locus YLR221C, strain rsa3, hits give low values 0.977 | locus YLR258W, strain gsy2, hits give low values 1.02 | locus YLR262C, strain YPT6 (second series), hits give low values 0.941 | locus YLR262C, strain YPT6, hits give low values 0.982 | locus YLR268W, strain sec22, hits give low values 0.992 | locus YLR320W, strain mms22, hits give low values 0.994 | locus YLR330W, strain CHS5, hits give low values 1.01 | locus YLR342W, strain FKS1 (second series), hits give low values 1.01 | locus YLR342W, strain FKS1, hits give low values 0.981 | locus YLR357W, strain rsc2, hits give low values 0.957 | locus YLR370C, strain arc18, hits give low values 1 | locus YLR371W, strain rom2, hits give low values 1 | locus YLR384C, strain iki3, hits give low values 1 | locus YLR418C, strain cdc73, hits give low values 0.993 | locus YML016C, strain PPZ1, hits give low values 1 | locus YML032C, strain rad52, hits give low values 1 | locus YML120C, strain ndi1, hits give low values 0.962 | locus YML124C, strain tub3, hits give low values 1 | locus YMR058W, strain fet3, hits give low values 0.985 | locus YMR078C, strain ctf18, hits give low values 1.03 | locus YMR125W, strain sto1, hits give low values 0.929 | locus YMR129W, hits give low values 0.996 | locus YMR205C, strain PFK2, hits give low values 0.934 | locus YMR223W, strain ubp8, hits give low values 1.01 | locus YMR231W, strain pep5, hits give low values 0.997 | locus YMR263W, strain SAP30, hits give low values 1.02 | locus YMR307W, strain GAS1, hits give low values 1.06 | locus YNL067W, strain RPL9B, hits give low values 1.01 | locus YNL071W, strain lat1, hits give low values 0.984 | locus YNL153C, strain GIM3, hits give low values 1.01 | locus YNL183C, strain NPR1, hits give low values 0.97 | locus YNL209W, strain ssb2, hits give low values 0.997 | locus YNL233W, strain BNI4, hits give low values 1.01 | locus YNL248C, strain rpa49, hits give low values 0.906 | locus YNL250W, strain rad50, hits give low values 1.02 | locus YNL271C, strain bni1, hits give low values 0.997 | locus YNL298W, strain CLA4, hits give low values 0.991 | locus YNL307C, strain MCK1, hits give low values 1.01 | locus YNL322C, strain KRE1 (second series), hits give low values 0.993 | locus YNL322C, strain KRE1, hits give low values 1.01 | locus YNR049C, strain mso1, hits give low values 1.01 | locus YNR052C, strain pop2, hits give low values 1 | locus YOL006C, strain TOP1, hits give low values 1.01 | locus YOL012C, strain htz1 1.24 | locus YOL147C, strain pex11, hits give low values 1.01 | locus YOR001W, strain rrp6, hits give low values 1.07 | locus YOR061W, strain CKA2, hits give low values 1.01 | locus YOR069W, strain VPS5, hits give low values 1.01 | locus YOR070C, strain gyp1, hits give low values 1 | locus YOR080W, strain dia2, hits give low values 0.996 | locus YOR083W, strain WHI5, hits give low values 0.94 | locus YOR106W, strain vam3, hits give low values 0.922 | locus YOR136W, strain idh2, hits give low values 1.02 | locus YOR144C, strain elg1, hits give low values 1 | locus YOR184W, strain ser1, hits give low values 1.01 | locus YOR231W, strain MKK1, hits give low values 1.02 | locus YOR265W, strain rbl2, hits give low values 0.992 | locus YOR270C, strain vph1, hits give low values 0.875 | locus YOR290C, strain snf2, hits give low values 0.953 | locus YOR316C, strain cot1, hits give low values 1 | locus YPL051W, strain arl3, hits give low values 1.02 | locus YPL078C, strain atp4, hits give low values 0.931 | locus YPL106C, strain sse1, hits give low values 1.03 | locus YPL240C, strain hsp82, hits give low values 1 | locus YPL241C, strain CIN2, hits give low values 1.01 | locus YPL256C, strain CLN2, hits give low values 0.994 | locus YPR119W, strain clb2, hits give low values 1.01 | locus YPR141C, strain kar3, hits give low values 1.01 | locus YPR163C, strain tif3, hits give low values 1 | locus YPR167C, strain met16, hits give low values 1.01 | strain wtn01, hits give low values 0.991
active: locus YBR009C, strain hhf1, hits give low values 1.1 [resistant]
